Assay [1] can be described thus: qHTS for Inhibitors of the Functional Ribonucleoprotein Complex (vRNP) of Lassa (LASV) Arenavirus: LASV Primary Screen - GLuc reporter signal (AID 1347082; calls by dose curve; tested in HEK293 reporter line; note: nearly all actives have a fitted effect of over 60% in size; note: potency is the fitted concentration of half-maximal effect; for activity change, negative = inhibition: % is set by controls: 0 for no effect and ±100 for the full control effect).
The target of assay [2] is Nucleoprotein (Lymphocytic choriomeningitis virus (strain Armstrong)) (UniProt P09992). The assay is described as follows: qHTS for Inhibitors of the Functional Ribonucleoprotein Complex (vRNP) of Lymphocytic Choriomeningitis Arenaviruses (LCMV): LCMV Primary Screen - GLuc reporter signal (AID 1347086). Note: % is set by controls: 0 for no effect and ±100 for the full control effect; nearly all actives have a fitted effect of over 70% in size.
Assay [3] is described as follows: Cytotoxicity counterscreen for inhibitors of SARS-CoV-2 cell entry (AID 1645845). Note: nearly all actives have a fitted effect of over 50% in size. Note: potency is the fitted concentration of half-maximal effect. A digest of the protocol:
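48 h compound treatment (after 1 h preincubation), HEK293-ACE2 cells, 37 C/5% CO2; ATP luminescence endpoint; normalized to cell wells and media blanks.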

The nature of assay [4]: qHTS for Inhibitors of the Functional Ribonucleoprotein Complex (vRNP) of Lassa (LASV) Arenavirus: Viability assay - alamar blue signal for LASV Primary Screen (AID 1347083; calls by dose curve; tested in HEK293 reporter line; note: nearly all actives have a fitted effect of over 80% in size; note: potency is the fitted concentration of half-maximal effect). For orientation: Quantitative high-throughput screening tests each substance at several concentrations.
A short description of assay [5]: qHTS profiling of the MIPE4 collection as inhibitors of Plasmodium falciparum (3D7) proliferation (AID 743344; call rule not given here;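 note: scaled between DMSO vehicle wells and 0.29 µM artemisinin as full inhibition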). Conditions: P. falciparum 3D7 in erythrocytes, SYBR Green DNA fluorescence, 72 h; at 28.5 µM (top of the series) unless noted. A digest of the protocol:
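Erythrocytes infected with P. falciparum (0.3% parasitemia, 2.5% hematocrit) incubated with compounds 72 h at 37 C, 5% CO2. Lysis with saponin/Triton buffer containing SYBR Green I, overnight at room temperature in the dark; DNA fluorescence (485/535 nm) normalised to 0.29 uM artemisinin and DMSO.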

Assay [6] deals with Rap guanine nucleotide exchange factor 3 (Homo sapiens) (UniProt O95398). The assay is described as follows: Confirmatory qHTS for agonist of cAMP-regulated guanine nucleotide exchange factor 3 (EPAC1) (AID 1645881; active = well fitted curve in the direction sought with a large enough effect; an effect the other way counts as inactive or inconclusive;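 note: EPAC1 catalysed release of BODIPY-GDP from Rap1B seen as fluorescence loss; 100% = effect of cAMP agonist control; nearly all actives have a fitted effect of over 75% in size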).
The target of assay [7] is Rap guanine nucleotide exchange factor 4 (Homo sapiens) (UniProt Q8WZA2). The assay is described as follows: Confirmatory qHTS for agonist of cAMP-regulated guanine nucleotide exchange factor 4 (EPAC2) (AID 1645884; active = well fitted curve in the direction sought with a large enough effect; an effect the other way counts as inactive or inconclusive;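 note: nucleotide exchange releases bodipy-GDP from Rap1 and this lowers its fluorescence; % is set by controls: 0 for no effect and ±100 for the full control effect; nearly all actives have a fitted effect of over 65% in size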).
The target is the same in assay [8]. The assay is described as follows: Confirmatory qHTS for antagonist of cAMP-regulated guanine nucleotide exchange factor 4 (EPAC2) (AID 1645885; active = well fitted curve in the direction sought with a large enough effect; an effect the other way counts as inactive or inconclusive; note: % is set by controls: 0 for no effect and ±100 for the full control effect; nearly all actives have a fitted effect of over 25% in size).
For assay [9], the target named is Rap guanine nucleotide exchange factor 3 (Homo sapiens) (UniProt O95398). The assay is described as follows: Counterscreen qHTS for antagonist of cAMP-regulated guanine nucleotide exchange factor 3 (EPAC1) (AID 1645888; active = well fitted curve in the direction sought with a large enough effect; an effect the other way counts as inactive or inconclusive;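 note: fluorescence loss as bound BODIPY-GDP is released from Rap1B; % of control where 0% means no effect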). The method in brief: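 Rap1B-BODIPY-GDP 250 nM + GDP 50 uM; cpds 7-pt, final 9.74 nM–152 uM (activator mode) or from 7.32 nM upwards (inhibitor mode); RT; FI 480/540 nm at 5 and 30 min, then ± cAMP, reread.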

A short description of assay [10]: Primary qHTS to identify inhibitors of SARS-CoV-2 cell entry (AID 1645846). Note: nearly all actives have a fitted effect of over 45% in size. Note: potency is the fitted concentration of half-maximal effect. Conditions: activity change, negative = inhibition: at 57.1 µM (top of the series) unless noted. A digest of the protocol:
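Using luciferase-reporting pseudoviruses carrying Wuhan-Hu-1 spike, the screen tracks entry into stably ACE2-expressing cells over 48 hr. Activity is expressed relative to spike particles versus particles lacking any fusion protein.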

The target of assay [11] is Alpha-galactosidase (Coffea arabica) (UniProt Q42656). The assay is described as follows: Counterscreen for Glucocerebrosidase Inhibitors: qHTS Assay for Coffee Bean alpha-Galactosidase at pH 4.5 (AID 957; active = well fitted curve in the direction sought with a large enough effect; an effect the other way counts as inactive or inconclusive;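 note: plate controls were enzyme alone for no effect and no enzyme for full effect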). A digest of the protocol:
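Green coffee bean enzyme (2 nM final) was incubated with compounds (0.7 nM to 77 uM) and 4-methylumbelliferyl alpha-D-galactopyranoside (80 uM final) in 50 mM citric acid, 0.005% Tween-20, pH 4.5, 20 min at room temperature; AC50 from Hill fits.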
(The purpose of a counterscreen is to sort out artefacts and off-target activity.)

Assay [12] is described as follows: Validation screen for inhibitors of Lassa infection (AID 463096). For activity change, negative = inhibition: % is set by controls: 0 for no effect and ±100 for the full control effect. Note: potency is the fitted concentration of half-maximal effect.
The target of assay [13] is Alpha-galactosidase (Coffea arabica) (UniProt Q42656). The assay is described as follows: Counterscreen for Glucocerebrosidase Inhibitors: qHTS Assay for Coffee Bean alpha-Galactosidase at pH 5.9 (AID 998; active = well fitted curve in the direction sought with a large enough effect; an effect the other way counts as inactive or inconclusive;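 note: plate controls were uninhibited enzyme for no effect and no-enzyme basal signal for full effect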). A digest of the protocol:
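Compounds were titrated from 0.7 nM to 77 uM against green coffee bean alpha-galactosidase (2 nM) using 80 uM fluorogenic 4-methylumbelliferyl substrate. After 20 min at room temperature, reactions were stopped at pH 10 and read by fluorescence.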

Assay [14] can be described thus: Inducers of the Endoplasmic Reticulum Stress Response (ERSR) in human glioma: Validation (AID 504836; active = well fitted curve in the direction sought with a large enough effect; an effect the other way counts as inactive or inconclusive; note: 0% is about no effect). The method in brief: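 ERSR induction read as luciferase luminescence (Bright-Glo, 10 min at room temperature) in stably transfected human U87-MG glioma cells exposed to compounds for 16 h, using GRP78 as sensor.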
Assay [15] addresses Voltage-gated inwardly rectifying potassium channel KCNH2 (Homo sapiens) (UniProt Q12809). The assay is described as follows: qHTS Assay for Small Molecule Inhibitors of the Human hERG Channel Activity (AID 588834; active = well fitted curve in the direction sought with a large enough effect; an effect the other way counts as inactive or inconclusive;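 note: potency is the fitted concentration of half-maximal effect; lower thallium flux fluorescence means stronger hERG block; nearly all actives have a fitted effect of over 50% in size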). The method in brief: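 Blockade is seen as reduced FluxOR thallium-flux fluorescence in U2OS cells expressing hERG from a BacMam construct, in Opti-MEM with 2% FCS. Concentration-response data fitted to the Hill equation for AC50.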

Assay [16] in a line: Confirmatory qHTS to identify inhibitors of SARS-CoV-2 cell entry (AID 1645844). Note: potency is the fitted concentration of half-maximal effect; nearly all actives have a fitted effect of over 45% in size. The method in brief:
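Luminescence from a luciferase reporter, read 48 hr after pseudotyped-particle addition, gives entry signal, normalised to spike-bearing PP wells and bald PP lacking fusion protein wells. Cells are Expi293F stably expressing human ACE2, compound-pretreated 1 hr.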

SMILES strings stand for the structures. Results filed as inconclusive are left out. Active and inactive are the calls of the source. Unless noted, calls come from the whole dose curve.

Nucleoprotein (Lymphocytic choriomeningitis virus (strain Armstrong)), sequence (P09992 whole entry, looked up): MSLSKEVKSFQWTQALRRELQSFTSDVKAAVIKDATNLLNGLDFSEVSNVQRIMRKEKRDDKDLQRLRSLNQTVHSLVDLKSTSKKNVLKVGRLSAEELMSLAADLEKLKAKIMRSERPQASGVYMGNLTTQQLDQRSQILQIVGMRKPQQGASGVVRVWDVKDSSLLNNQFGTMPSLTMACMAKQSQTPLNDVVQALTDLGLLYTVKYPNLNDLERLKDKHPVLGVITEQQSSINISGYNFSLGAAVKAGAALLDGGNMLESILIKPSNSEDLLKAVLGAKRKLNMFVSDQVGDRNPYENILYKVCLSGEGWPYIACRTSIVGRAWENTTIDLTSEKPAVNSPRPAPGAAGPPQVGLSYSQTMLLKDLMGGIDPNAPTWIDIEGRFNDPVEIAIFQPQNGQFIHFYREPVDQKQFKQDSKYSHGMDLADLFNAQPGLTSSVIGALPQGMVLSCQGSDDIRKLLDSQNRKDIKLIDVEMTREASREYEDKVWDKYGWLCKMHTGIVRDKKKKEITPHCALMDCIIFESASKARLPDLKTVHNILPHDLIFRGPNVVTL
Alpha-galactosidase (Coffea arabica), sequence (Q42656 whole entry, looked up): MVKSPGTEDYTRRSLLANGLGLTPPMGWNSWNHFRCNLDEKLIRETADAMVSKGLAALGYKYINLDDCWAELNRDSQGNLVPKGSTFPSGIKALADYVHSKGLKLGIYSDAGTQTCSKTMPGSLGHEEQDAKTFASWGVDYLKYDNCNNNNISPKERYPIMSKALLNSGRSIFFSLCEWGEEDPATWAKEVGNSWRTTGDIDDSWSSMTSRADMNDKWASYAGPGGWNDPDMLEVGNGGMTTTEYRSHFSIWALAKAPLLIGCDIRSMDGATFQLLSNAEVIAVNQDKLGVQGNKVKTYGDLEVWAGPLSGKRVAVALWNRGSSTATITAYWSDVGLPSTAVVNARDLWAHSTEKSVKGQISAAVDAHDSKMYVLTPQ
Rap guanine nucleotide exchange factor 4 (Homo sapiens), sequence (Q8WZA2 whole entry, looked up): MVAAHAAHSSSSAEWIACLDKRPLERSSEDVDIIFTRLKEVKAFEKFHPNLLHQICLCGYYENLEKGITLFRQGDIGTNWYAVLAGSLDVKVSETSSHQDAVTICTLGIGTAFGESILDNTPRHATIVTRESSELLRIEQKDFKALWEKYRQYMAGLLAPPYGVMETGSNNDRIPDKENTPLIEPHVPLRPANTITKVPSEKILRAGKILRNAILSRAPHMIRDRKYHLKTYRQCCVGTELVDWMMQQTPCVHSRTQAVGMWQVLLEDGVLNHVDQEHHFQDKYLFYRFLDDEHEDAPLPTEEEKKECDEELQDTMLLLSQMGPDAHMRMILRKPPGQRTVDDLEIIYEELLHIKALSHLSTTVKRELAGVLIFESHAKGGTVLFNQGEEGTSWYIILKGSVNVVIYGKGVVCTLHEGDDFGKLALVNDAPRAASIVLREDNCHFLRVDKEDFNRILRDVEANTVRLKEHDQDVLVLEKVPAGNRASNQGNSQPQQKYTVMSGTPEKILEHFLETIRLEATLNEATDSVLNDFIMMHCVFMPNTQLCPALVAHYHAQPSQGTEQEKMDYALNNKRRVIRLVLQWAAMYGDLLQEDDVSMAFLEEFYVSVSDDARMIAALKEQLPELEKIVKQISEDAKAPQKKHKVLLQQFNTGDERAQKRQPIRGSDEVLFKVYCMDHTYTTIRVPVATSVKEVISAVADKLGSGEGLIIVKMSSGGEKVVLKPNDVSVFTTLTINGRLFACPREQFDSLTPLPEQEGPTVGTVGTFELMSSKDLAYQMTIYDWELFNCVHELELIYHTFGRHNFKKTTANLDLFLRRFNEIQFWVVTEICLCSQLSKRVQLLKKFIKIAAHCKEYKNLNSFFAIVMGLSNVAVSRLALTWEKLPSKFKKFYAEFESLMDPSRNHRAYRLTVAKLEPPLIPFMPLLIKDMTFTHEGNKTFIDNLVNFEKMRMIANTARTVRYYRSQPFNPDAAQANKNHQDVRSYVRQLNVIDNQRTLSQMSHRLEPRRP
Rap guanine nucleotide exchange factor 3 (Homo sapiens), sequence (O95398 whole entry, looked up): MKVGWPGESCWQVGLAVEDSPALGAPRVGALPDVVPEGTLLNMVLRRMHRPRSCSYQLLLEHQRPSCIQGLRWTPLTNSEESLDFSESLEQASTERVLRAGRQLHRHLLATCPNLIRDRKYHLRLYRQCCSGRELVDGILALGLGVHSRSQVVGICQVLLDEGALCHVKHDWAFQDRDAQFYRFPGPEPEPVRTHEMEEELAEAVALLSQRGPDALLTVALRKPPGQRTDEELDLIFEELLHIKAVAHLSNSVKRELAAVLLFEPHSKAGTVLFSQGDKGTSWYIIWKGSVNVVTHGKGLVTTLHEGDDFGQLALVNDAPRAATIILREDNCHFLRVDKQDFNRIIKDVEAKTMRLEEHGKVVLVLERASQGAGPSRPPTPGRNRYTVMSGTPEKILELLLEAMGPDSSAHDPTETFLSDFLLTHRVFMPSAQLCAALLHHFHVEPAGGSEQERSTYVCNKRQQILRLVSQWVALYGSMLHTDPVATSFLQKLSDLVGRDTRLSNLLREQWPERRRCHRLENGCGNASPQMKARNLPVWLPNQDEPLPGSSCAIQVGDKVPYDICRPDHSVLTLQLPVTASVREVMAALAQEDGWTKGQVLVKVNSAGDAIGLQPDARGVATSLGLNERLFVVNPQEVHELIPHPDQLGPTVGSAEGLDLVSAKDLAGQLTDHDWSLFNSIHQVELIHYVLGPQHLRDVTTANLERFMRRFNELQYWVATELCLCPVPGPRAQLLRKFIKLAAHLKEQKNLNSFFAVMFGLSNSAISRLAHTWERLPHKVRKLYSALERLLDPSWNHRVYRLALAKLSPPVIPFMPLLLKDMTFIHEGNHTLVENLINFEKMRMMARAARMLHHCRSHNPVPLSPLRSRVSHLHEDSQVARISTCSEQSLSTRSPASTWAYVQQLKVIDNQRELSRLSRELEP
Voltage-gated inwardly rectifying potassium channel KCNH2 (Homo sapiens), sequence (Q12809 whole entry, looked up): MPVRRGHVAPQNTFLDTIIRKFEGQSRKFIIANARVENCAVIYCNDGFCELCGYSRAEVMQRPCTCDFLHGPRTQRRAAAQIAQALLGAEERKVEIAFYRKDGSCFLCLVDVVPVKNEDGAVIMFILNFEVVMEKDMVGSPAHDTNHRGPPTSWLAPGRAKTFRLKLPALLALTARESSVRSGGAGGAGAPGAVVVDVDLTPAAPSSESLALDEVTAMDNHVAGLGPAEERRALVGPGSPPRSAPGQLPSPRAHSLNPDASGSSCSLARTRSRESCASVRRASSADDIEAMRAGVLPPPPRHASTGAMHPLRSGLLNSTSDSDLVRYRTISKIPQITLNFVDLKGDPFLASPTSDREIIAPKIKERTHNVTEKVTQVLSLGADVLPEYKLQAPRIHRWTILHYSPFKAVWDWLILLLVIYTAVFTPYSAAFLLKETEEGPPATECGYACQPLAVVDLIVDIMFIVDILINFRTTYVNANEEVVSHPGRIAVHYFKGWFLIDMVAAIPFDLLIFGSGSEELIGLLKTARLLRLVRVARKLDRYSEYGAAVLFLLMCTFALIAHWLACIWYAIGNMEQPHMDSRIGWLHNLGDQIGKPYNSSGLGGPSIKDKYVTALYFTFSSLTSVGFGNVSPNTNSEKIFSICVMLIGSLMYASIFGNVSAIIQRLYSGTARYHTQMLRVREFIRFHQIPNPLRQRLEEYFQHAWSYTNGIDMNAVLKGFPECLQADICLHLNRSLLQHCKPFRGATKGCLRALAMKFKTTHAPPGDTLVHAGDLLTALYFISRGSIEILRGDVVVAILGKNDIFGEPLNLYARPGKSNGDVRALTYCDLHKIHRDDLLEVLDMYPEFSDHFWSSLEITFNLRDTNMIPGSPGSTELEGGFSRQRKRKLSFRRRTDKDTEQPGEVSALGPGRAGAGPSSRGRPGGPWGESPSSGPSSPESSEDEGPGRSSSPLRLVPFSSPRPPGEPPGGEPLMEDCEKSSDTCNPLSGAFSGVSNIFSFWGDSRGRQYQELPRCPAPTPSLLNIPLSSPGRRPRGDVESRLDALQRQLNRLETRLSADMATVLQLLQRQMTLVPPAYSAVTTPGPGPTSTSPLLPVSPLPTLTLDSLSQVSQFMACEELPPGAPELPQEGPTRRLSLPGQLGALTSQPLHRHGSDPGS

On to `CN1CCc2c(n(Cc3ccc(C(=O)NO)cc3)c3ccccc23)C1`, for which the Potency entry in [1] and in [2] was “inactive” each time. The Potency in assay [3] is 31.6 µM (active).
Consider `COc1ccc2nc3cc(Cl)ccc3c(Nc3cc(CN4CCCC4)c(O)c(CN4CCCC4)c3)c2n1`, for which the Potency result in [1] and in assay [2] was “inactive” in each case.
As for `NC(=O)c1cnc(-c2ccc(C3(N)CCC3)cc2)c(-c2ccccc2)c1`, the Potency entry in assay [1], in assay [2] and in [3] was “inactive” each time.
Consider `C=C1C(=O)C=C[C@]2(C)C[C@@H]3OC(=O)[C@](C)(O)[C@H]3C[C@@H]12`, for which, in [4], the Potency is 14.1 µM (active).
Consider `c1nc2nc(Nc3ccc(N4CCOCC4)cc3)nc(NC3CCCCC3)c2[nH]1`, for which the Potency result in [1] and in [3] was “inactive” each time.
`CC(C=CC(=O)NO)=C[C@@H](C)C(=O)c1ccc(N(C)C)cc1`: the Potency in assay [4] was 15.3 µM (active).
With `CC(C)C[C@@H]1NC(=O)[C@H](Cc2ccccc2)N(C)C(=O)[C@H](C)NC(=O)c2ccccc2NC(=O)[C@H](Cc2ccc(O)cc2)N(C)C1=O`, the Potency in assay [4] is 8.91 µM (active).
Take `COc1ccc2c3c1OC1C[C@@H](O)C=C[C@@]31CCN(C)C2` (stereo partly specified): the parasite growth, % of DMSO control in assay [5] amounted to 89.5%. In addition, the Potency result in assay [1] was “inactive”.
Consider `CCCCCCC/C=C/C=O`, for which, in [4], the Potency result is “inactive”.
Consider `COc1cc2c(cc1OC)-c1c(OC)c(OC)cc3c1C(C2)N(C)CC3` (stereo unspecified), for which the Potency result in assay [1] and in [8] was “inactive” throughout. For the same compound, the call in assay [6], in assay [7] and in assay [9] was inactive.
As to `Oc1cc(-c2nc(-c3ccccc3)[nH]c2-c2ccncc2)ccc1Cl`, the Potency in assay [4] was 1.53 µM (active).
Turning to `CCN(CC)CCCC(C)Nc1nc(C)cc(Nc2ccc3nc(C)cc(N)c3c2)n1` (stereo unspecified), the Potency result in assay [1] and in [3] was “inactive” throughout. Further, the activity change, negative = inhibition in assay [10] is -23.9%.
As for `O=c1cc(-c2ccccc2)[nH]c2nc(Cl)ccc12`, in assay [11], the result was inactive. Moreover, the Potency result in assay [12] and in assay [1] was “inactive” in each case.
Consider `COc1ccc(-n2c(C)c([N+](=O)[O-])c3ccc(O)cc32)cc1`, for which the Potency result in assay [1] and in [3] was “inactive” throughout. Moreover, the activity change, negative = inhibition in assay [10] is -4.69%.
`C[C@@]12C(=O)OC(=O)[C@@]1(C)C1CCC2O1`: in assay [4], the Potency is 19.3 µM (active).
On to `COc1ccc(NC(=O)c2ccc(-c3ccc(-c4noc(C)n4)cc3C)cc2)cc1N1CCN(C)CC1`, for which the result in assay [11], in assay [13] and in [14] was inactive. In [12], the Potency is 7.94 µM (active). In addition, in assay [1], the Potency entry was “inactive”.
Regarding `CCC1(O)CC2CN(CCc3c([nH]c4ccccc34)[C@@](C(=O)OC)(c3cc4c(cc3OC)N(C=O)C3[C@]45CCN4CC=C[C@@](CC)([C@@H](OC(C)=O)[C@]3(O)C(=O)OC)[C@H]45)C2)C1` (stereo partly specified), the Potency in [12] is 20 µM (active). Further, in [14], the outcome was inactive. In addition, in [1], the Potency entry was “inactive”.
Take `C[C@]12CC[C@H](O)CC1=CCC1C2CC[C@]2(C)C(n3cnc4ccccc43)=CCC12` (stereo partly specified): the Potency result in [1], in assay [3] and in assay [10] was “inactive” each time.
With `CCCCC[C@H](CC(=O)NO)C(=O)N[C@H](C(=O)N1CCC[C@H]1CO)C(C)C`, the Potency entry in assay [12] and in [1] was “inactive” in each case. Also, the result in assay [14] was inactive.
In the case of `N=C(N)c1ccc(OCCCCCOc2ccc(C(=N)N)cc2)cc1` (tested in a mixture with another compound), the compound was called inactive in assay [13] and in assay [14]. For the same compound, the Potency result in assay [12] is “inactive”. The Potency in [1] is 7.08 µM (active).
As to `Cc1cc(Nc2ncnc3ccc(-c4ccc(CNCCS(C)(=O)=O)o4)cc23)ccc1Oc1ccn2ncnc2c1`, in assay [1], the Potency is 15.3 µM (active). Besides, the Potency entry in [3] and in assay [10] was “inactive” throughout.
As to `COc1ccc(-c2cc3ncc(C)n3c(Nc3ncccc3C(N)=O)n2)cc1OC`, in [14], the outcome was inactive. For the same compound, the Potency entry in assay [1] is “inactive”.
Regarding `CC(C)ON([C@@H](C(=O)NO)C(C)C)S(=O)(=O)c1ccc(-c2ccccc2)cc1`, the call in [14] was inactive. Besides, the Potency entry in assay [1] was “inactive”.
For the compound `CN1CCCC1CCOC(C)(c1ccccc1)c1ccc(Cl)cc1` (stereo unspecified), the Potency in assay [12] was 10 µM (active). In assay [14], the result was inactive. The Potency result in assay [1] was “inactive”.
For `O=C(O)C=Cc1ccc(O)c(O)c1`, in assay [4], the Potency is 43.2 µM (active).
In the case of `CCOC(=O)N1CCN(/[N+]([O-])=N/Oc2ccc([N+](=O)[O-])cc2[N+](=O)[O-])CC1`, the Potency result in assay [1] and in [3] was “inactive” in each case. In addition, in [10], the activity change, negative = inhibition is -5.73%.
As to `CCOC(=O)N1c2ccc(C(F)(F)F)cc2[C@@H](N(Cc2cc(C(F)(F)F)cc(C(F)(F)F)c2)C(=O)OC)C[C@H]1CC`, the Potency entry in assay [1], in assay [3] and in assay [10] was “inactive” throughout.
With `CC1CNCCN1S(=O)(=O)c1cccc2cnccc12` (stereo unspecified), the Potency result in [12] and in assay [1] was “inactive” each time. Besides, in [14], the call was inactive.
On to `O=Nc1c(-c2c(O)[nH]c3ccccc23)[nH]c2ccccc12`, for which the outcome in [11] and in [13] was inactive. Moreover, the Potency result in [1] is “inactive”.
Regarding `COc1ccc(COc2cc3oc(=O)c4cc(C(C)O)ccc4c3cc2OC)cc1` (stereo unspecified), the Potency entry in [1] and in assay [3] was “inactive” throughout. The activity change, negative = inhibition in assay [10] was -25.6%.
Regarding `COC(=O)Nc1nc2ccc(C(=O)c3ccc(F)cc3)cc2[nH]1`, the Potency result in assay [1] and in [3] was “inactive” throughout. Also, the Potency in [10] was 1.26 µM (active).
Turning to `Oc1ccc2ccccc2c1SSc1c(O)ccc2ccccc12`, in assay [14], the outcome was inactive. Also, the Potency result in [1] and in [3] was “inactive” throughout.
Consider `CN(C)c1cc2c(Nc3ccc4c(cnn4Cc4ccccc4)c3)ncnc2cn1`, for which the compound was classed as inactive in assay [11] and in assay [13]. Moreover, in assay [1], the Potency entry was “inactive”.
As to `O=C(Nc1nc2cccc(-c3ccc(CN4CCS(=O)(=O)CC4)cc3)n2n1)C1CC1`, the Potency in assay [4] is 38.5 µM (active).
Same read-out and setting: the result for `CC[C@]12C=CCN3CC[C@@]4(c5cc([C@@]6(C(=O)OC)C[C@H]7C[C@@H](C(C)(F)F)CN(Cc8c6[nH]c6ccccc86)C7)c(OC)cc5N(C)[C@H]4[C@@](O)(C(=O)OC)[C@H]1OC(C)=O)[C@@H]32` reads 0.0172 µM (active); that for `CC(=O)OC1(C)CC(C)C(=O)C(C(O)CC2CC(=O)NC(=O)C2)C1` (stereo unspecified), “inactive”.
Take `O[Si](CCCN1CCCCC1)(c1ccc(F)cc1)C1CCCCC1` (stereo unspecified): the call in assay [14] was inactive. Also, the Potency in assay [15] is 14.1 µM (active). Also, in assay [1], the Potency result was “inactive”.
As to `COc1cc(C)c(Sc2cnc(NC(=O)c3ccc(CNC(C)C(C)C)cc3)s2)cc1C(=O)N1CCN(C(C)=O)CC1` (stereo unspecified), the Potency is 24.3 µM (active) in assay [1] and 9.61 µM (active) in [16]. Moreover, the activity change, negative = inhibition in assay [10] is -95.3%.
Regarding `O=C(NC1CC1)c1cccc(-c2ccc3c(NC(=O)C4CC4)n[nH]c3c2)c1`, in assay [1], the Potency entry was “inactive”. Moreover, the Potency in [16] was 17.1 µM (active).
